According to PubChem BioAssay (Tox21):
Unmarked numbers belong to inactive results. Records with an inconclusive call do not appear. Entries that show only a call come without a potency. Activity calls are given as the source filed them. Unless noted, calls follow the shape of the dose curve; as a rule, active = well fitted curve in the direction sought with a large enough effect in the repeat runs; inconclusive = weak or mixed curves; inactive = no such curve, though single readings can be large; an effect the other way counts as inactive or inconclusive.

What was measured:
[1] = qHTS assay for small molecule agonists of the p53 signaling pathway (AID 651631; calls by dose curve; also: nearly all actives have a fitted effect of over 15% in size)
How it was run: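 Readout was fluorescence from the LiveBLAzer FRET substrate, applied for 2 h at room temperature after 16 h compound exposure at 37 °C. Cells were the p53RE-bla HCT-116 line, with beta-lactamase driven by p53 response elements.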

[2] = qHTS assay for small molecules that induce genotoxicity in human embryonic kidney cells expressing luciferase-tagged ATAD5 (AID 651632); also: nearly all actives have a fitted effect of over 15% in size; also: potency is read from the fitted curve at half-maximal effect
How it was run: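 DMSO vehicle served as the control. HEK293T reporter cells, 16 hr at 37C, then 30 min Amplite at room temperature; ATAD5 induction is measured as luciferase activity.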

[3] = qHTS assay for small molecule agonists of the p53 signaling pathway - cell viability (AID 651633; calls by dose curve; also: series mostly up to about 83 µM; nearly all actives have a fitted effect of over 30% in size)
How it was run: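 Viability counter-read: CellTiter-Glo luminescence (30 min, room temperature) in the same p53RE-bla plates. These plates had been exposed to compounds for 16 h at 37 C.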

[4] = qHTS assay for small molecules that induce genotoxicity in human embryonic kidney cells expressing luciferase-tagged ATAD5 - cell viability (AID 651634; calls by dose curve; also: nearly all actives have a fitted effect of over 25% in size)
How it was run: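 Here HEK293T cells with the ATAD5 luciferase reporter are incubated with test compounds for 15.5 hr, and cytotoxicity is then gauged by measuring protease activity in live cells using fluorescence.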

[5] = qHTS assay for small molecule disruptors of the mitochondrial membrane potential - cell viability (AID 720634; calls by dose curve;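 also: human HepG2 liver cancer cells; series mostly up to about 83 µM; nearly all actives have a fitted effect of over 20% in size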)
How it was run: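 Viability of HepG2 cells is scored from ATP content by luminescence; cells are exposed to compound for 1 hr at 37 C and 5% CO2, then dosed with m-MPI dye before the CellTiter-Glo reagent.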

[6] = qHTS assay to test for compound auto fluorescence at 590 nm (red) in HepG2 cells (AID 720674)
How it was run: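 1 hr compound incubation on HepG2 cells, 37 C, 5% CO2; plate read ex 540 nm / em 590 nm; intensities reported as Rose Bengal sodium equivalents.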

[7] = qHTS assay to test for compound auto fluorescence at 535 nm (green) in HepG2 cells (AID 720675)
[8] = qHTS assay to test for compound auto fluorescence at 460 nm (blue) in HEK293 cells (AID 720678)
How it was run: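 Auto fluorescence in the blue band was quantified as triamterene equivalency. HEK293 cells were seeded at 2,000/well, dosed after a 4-5 hr attachment, and kept overnight at 37C before the 405/460 nm reading.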

[9] = qHTS assay to test for compound auto fluorescence at 590 nm (red) in HEK293 cells (AID 720679)
How it was run: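 Autofluorescence equivalency to Rose Bengal sodium, 540/590nm, in HEK293 cells exposed overnight to 23 nL compound per well.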

[10] = qHTS assay to test for compound auto fluorescence at 535 nm (green) in HEK293 cells (AID 720680)
[11] = qHTS assay to test for compound auto fluorescence at 460 nm (blue) in HEK293 cell free culture (AID 720681)
How it was run: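 Blue fluorescence (Ex 405/Em 460 nm, triamterene-equivalent) was read immediately after pin transfer of compound or DMSO into medium (DMEM, 10% FBS) without cells.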

[12] = qHTS assay to test for compound auto fluorescence at 535 nm (green) in HEK293 cell free culture (AID 720682)
How it was run: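 Compounds were pin-transferred into cell-free DMEM with 10% FBS, and green fluorescence was read at excitation 485 nm and emission 535 nm. Intensities were expressed as fluorescein-equivalent values.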

[13] = qHTS assay to test for compound auto fluorescence at 590 nm (red) in HEK293 cell free culture (AID 720683)
How it was run: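 Red-channel autofluorescence of compounds in culture medium (DMEM, 10% FBS), no cells, measured at 540/590 nm. Rose Bengal sodium is the reference fluorophore for equivalence.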

[14] = qHTS assay to test for compound auto fluorescence at 460 nm (blue) in HepG2 cell free culture (AID 720685)
How it was run: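 Cell-free plates of MEM plus 10% FBS received 23 nL compound or DMSO vehicle; blue-channel (405/460 nm) intensity scored against triamterene as reference fluorophore.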

[15] = qHTS assay to test for compound auto fluorescence at 535 nm (green) in HepG2 cell free culture (AID 720686)
[16] = qHTS assay to test for compound auto fluorescence at 460 nm (blue) in HepG2 cells (AID 720687)
How it was run: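 Blue-channel autofluorescence (Ex/Em 405/460 nm, triamterene-equivalent) was measured after 1 hr compound exposure at 37 C, 5% CO2. Cells were HepG2, plated overnight at 37 C in MEM plus 10% FBS.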

[17] = biological target: Glucocorticoid receptor (Homo sapiens) (UniProt P04150); assay: qHTS assay to identify small molecule agonists of the glucocorticoid receptor (GR) signaling pathway (AID 720691; active = well fitted activation curve with a large enough effect in the signal ratio in the repeat runs, not every such curve was filed as active; the % refers to the signal ratio)
Glucocorticoid receptor (Homo sapiens), sequence (P04150 whole entry, looked up): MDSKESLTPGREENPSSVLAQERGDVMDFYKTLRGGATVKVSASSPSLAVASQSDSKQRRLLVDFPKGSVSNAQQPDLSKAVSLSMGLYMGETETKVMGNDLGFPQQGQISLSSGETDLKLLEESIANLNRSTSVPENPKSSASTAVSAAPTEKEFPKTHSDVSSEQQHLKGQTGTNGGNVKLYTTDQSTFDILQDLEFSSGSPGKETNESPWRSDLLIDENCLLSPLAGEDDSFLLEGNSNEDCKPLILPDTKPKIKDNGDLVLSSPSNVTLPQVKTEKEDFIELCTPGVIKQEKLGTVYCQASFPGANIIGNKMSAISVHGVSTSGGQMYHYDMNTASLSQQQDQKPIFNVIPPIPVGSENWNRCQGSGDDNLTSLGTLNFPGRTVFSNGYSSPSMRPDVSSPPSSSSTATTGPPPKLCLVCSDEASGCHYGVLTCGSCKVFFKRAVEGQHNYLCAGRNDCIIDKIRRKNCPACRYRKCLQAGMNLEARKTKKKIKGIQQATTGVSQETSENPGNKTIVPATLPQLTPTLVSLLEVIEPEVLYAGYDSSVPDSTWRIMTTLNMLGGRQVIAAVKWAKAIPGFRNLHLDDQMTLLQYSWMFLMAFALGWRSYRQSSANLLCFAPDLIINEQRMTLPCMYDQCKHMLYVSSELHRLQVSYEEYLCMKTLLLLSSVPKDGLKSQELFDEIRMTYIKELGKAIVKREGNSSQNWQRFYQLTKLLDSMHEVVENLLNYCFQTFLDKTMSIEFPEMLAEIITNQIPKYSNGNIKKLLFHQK
How it was run: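 Compounds in DMSO, alongside positive controls, were added to GR-bla HeLa reporter cells and incubated 18 h at 37 C; GRE-driven beta-lactamase was detected by fluorescence after 2 h with FRET substrate at room temperature.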

[18] = qHTS assay to test for compound auto fluorescence at 590 nm (red) in HepG2 cell free culture (AID 720684)
How it was run: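 Cell-free; medium MEM + 10% FBS; compound or DMSO added by pintool; read Ex 540/Em 590 nm; Rose Bengal sodium as red reference fluorophore.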

[19] = biological target: Glucocorticoid receptor (Homo sapiens) (UniProt P04150); assay: qHTS assay to identify small molecule antagonists of the glucocorticoid receptor (GR) signaling pathway (AID 720692; active = well fitted inhibition curve with a large enough effect in the signal ratio in the repeat runs, not every such curve was filed as active; the % refers to the signal ratio)
How it was run: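 In a 1536-well cell format, compounds were added 4 h after seeding GR-bla HeLa cells, together with dexamethasone at 5 nM final; reporter activity was measured by FRET-substrate fluorescence following 18 h at 37 C.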

[20] = qHTS assay for small molecule disruptors of the mitochondrial membrane potential (AID 720635); also: potency is read from the fitted curve at half-maximal effect
How it was run: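 Mitochondrial membrane potential tracked with Mito-MPS dye, red aggregates (ex 540/em 590 nm) against green monomers (ex 490/em 535 nm). Compound treatment 1 hr at 37C, dye 30 min in HepG2.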

| Compound | Potency [1] | Potency [2] | Potency [3] | Potency [4] | Potency [5] | outcome [6] | outcome [7] | Potency [8] | outcome [9] | outcome [10] | Potency [11] | outcome [12] | outcome [13] | Potency [14] | outcome [15] | Potency [16] | Potency [17] | outcome [18] | Potency [19] | Potency [20] |
| --- | --- | --- | --- | --- | --- | --- | --- | --- | --- | --- | --- | --- | --- | --- | --- | --- | --- | --- | --- | --- |
| C=C(C)C(=O)NCCCN(C)C | inactive | inactive | inactive | inactive | inactive | inactive | inactive | inactive | inactive | inactive | inactive | inactive | inactive | inactive | inactive | inactive | inactive |  |  |  |
| Fc1ccccc1-c1ccccc1 | inactive | inactive | inactive | inactive | inactive | inactive | inactive | inactive | inactive | inactive |  | inactive | inactive | inactive | inactive | inactive | inactive | inactive | inactive |  |
| Cc1nccn1CC1CCc2c(c3ccccc3n2C)C1=O (stereo unspecified) | inactive | inactive | inactive | inactive | inactive | inactive | inactive | inactive | inactive |  | inactive | inactive | inactive | inactive | inactive | inactive | inactive | inactive | inactive |  |
| Oc1ccc2c(c1)OC[C@@H](N1CCC(O)(c3ccc(F)cc3)CC1)[C@H]2O | inactive | 7.5 µM (active) | inactive | inactive |  | inactive | inactive |  | inactive | inactive | inactive | inactive | inactive | inactive | inactive | inactive | inactive |  | inactive | 33.5 µM (active) |
| CCCCN(CCO)CCO | inactive | inactive | inactive | inactive | inactive | inactive | inactive | inactive | inactive | inactive | inactive | inactive | inactive | inactive | inactive | inactive | inactive |  | inactive |  |
| CCCCCCCCC=O | inactive | inactive | inactive | inactive | inactive | inactive | inactive | inactive | inactive | inactive |  | inactive | inactive | inactive | inactive | inactive | inactive | inactive | inactive |  |
| O=C(O)c1ccccc1S | inactive | inactive | inactive | inactive | inactive | inactive | inactive | inactive | inactive | inactive |  | inactive | inactive | inactive | inactive |  | inactive |  | inactive |  |
| CCCCCOC(=O)Nc1nc(=O)n([C@@H]2O[C@H](C)[C@@H](O)[C@H]2O)cc1F | inactive | inactive | inactive | inactive | inactive | inactive | inactive |  | inactive |  | inactive | inactive | inactive | inactive | inactive | inactive |  |  |  |  |
